Reference: the supplement of paper PMC11732987, “Enantioselective OTUD7B fragment discovery through chemoproteomics screening and high-throughput optimisation” (Communications Chemistry, 2025)

Legend:
Assay in all cases: log2 ratio of Biotin-Ahx-Ub-VS probe labelling (fragment/DMSO); higher = less target engagement (more negative = stronger competition), active = hit call of the paper (q ≤ 0.05, log2 ratio ≤ -1)
Settings in all cases: compound concentration: 200 uM; treatment time: 3 h
[1] = biological target: T1, USP42 (UniProt Q9H9J4)
T1 sequence (whole entry): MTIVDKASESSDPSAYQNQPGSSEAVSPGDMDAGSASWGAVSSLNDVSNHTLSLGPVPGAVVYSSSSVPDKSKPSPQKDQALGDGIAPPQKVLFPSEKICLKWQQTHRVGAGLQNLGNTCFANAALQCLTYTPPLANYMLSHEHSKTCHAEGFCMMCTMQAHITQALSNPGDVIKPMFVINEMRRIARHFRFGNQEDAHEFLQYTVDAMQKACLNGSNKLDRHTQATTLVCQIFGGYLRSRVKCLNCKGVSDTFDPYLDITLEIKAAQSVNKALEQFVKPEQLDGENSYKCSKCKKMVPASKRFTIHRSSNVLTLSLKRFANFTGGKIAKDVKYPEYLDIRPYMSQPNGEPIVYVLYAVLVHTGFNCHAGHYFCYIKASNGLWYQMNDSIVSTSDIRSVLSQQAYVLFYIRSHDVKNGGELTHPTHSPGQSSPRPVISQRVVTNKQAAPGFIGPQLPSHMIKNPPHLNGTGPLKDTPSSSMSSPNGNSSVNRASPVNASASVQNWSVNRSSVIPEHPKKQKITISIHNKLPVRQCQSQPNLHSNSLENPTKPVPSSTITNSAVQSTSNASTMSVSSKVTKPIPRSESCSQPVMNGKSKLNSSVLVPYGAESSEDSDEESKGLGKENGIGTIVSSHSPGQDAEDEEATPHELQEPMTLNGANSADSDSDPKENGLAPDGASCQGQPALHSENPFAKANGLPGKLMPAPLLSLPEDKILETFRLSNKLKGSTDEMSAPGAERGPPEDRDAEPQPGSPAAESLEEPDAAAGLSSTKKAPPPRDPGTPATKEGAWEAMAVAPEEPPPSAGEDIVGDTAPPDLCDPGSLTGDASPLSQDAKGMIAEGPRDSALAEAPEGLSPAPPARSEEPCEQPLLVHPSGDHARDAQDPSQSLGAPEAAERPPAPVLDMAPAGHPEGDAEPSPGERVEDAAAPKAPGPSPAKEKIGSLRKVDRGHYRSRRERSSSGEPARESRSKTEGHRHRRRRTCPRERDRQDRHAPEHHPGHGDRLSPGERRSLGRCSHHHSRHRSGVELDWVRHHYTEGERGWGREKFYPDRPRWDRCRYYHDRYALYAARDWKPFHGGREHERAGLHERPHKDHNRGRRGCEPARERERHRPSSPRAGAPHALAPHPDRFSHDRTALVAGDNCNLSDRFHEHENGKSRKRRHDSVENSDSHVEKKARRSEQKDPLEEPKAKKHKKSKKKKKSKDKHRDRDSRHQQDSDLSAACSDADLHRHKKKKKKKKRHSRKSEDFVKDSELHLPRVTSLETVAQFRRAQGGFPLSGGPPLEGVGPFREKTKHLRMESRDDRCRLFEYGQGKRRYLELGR
Procedure, shortened: (§1)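 HEK293T lysate, 495 µg per sample in Tris/CHAPS/IGEPAL buffer with protease inhibitors, was treated in triplicate with fragment at 200 µM or vehicle for 3 h and then with Biotin-Ahx-Ub-VS at 0.5 µM final for 1 h. Labelled DUBs were NeutrAvidin-enriched, digested with LysC and trypsin, and run by diaPASEF LC-MS/MS. Spectronaut label-free quantities were global-median-normalised, and values are average log2 fragment/vehicle ratios by unpaired t-test on proteins with ≥2 unique peptides.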

[2] = biological target: USP46 (UniProt P62068)
Procedure, shortened: as §1

[3] = biological target: T2, USP47 (UniProt Q96K76)
T2 sequence (whole entry): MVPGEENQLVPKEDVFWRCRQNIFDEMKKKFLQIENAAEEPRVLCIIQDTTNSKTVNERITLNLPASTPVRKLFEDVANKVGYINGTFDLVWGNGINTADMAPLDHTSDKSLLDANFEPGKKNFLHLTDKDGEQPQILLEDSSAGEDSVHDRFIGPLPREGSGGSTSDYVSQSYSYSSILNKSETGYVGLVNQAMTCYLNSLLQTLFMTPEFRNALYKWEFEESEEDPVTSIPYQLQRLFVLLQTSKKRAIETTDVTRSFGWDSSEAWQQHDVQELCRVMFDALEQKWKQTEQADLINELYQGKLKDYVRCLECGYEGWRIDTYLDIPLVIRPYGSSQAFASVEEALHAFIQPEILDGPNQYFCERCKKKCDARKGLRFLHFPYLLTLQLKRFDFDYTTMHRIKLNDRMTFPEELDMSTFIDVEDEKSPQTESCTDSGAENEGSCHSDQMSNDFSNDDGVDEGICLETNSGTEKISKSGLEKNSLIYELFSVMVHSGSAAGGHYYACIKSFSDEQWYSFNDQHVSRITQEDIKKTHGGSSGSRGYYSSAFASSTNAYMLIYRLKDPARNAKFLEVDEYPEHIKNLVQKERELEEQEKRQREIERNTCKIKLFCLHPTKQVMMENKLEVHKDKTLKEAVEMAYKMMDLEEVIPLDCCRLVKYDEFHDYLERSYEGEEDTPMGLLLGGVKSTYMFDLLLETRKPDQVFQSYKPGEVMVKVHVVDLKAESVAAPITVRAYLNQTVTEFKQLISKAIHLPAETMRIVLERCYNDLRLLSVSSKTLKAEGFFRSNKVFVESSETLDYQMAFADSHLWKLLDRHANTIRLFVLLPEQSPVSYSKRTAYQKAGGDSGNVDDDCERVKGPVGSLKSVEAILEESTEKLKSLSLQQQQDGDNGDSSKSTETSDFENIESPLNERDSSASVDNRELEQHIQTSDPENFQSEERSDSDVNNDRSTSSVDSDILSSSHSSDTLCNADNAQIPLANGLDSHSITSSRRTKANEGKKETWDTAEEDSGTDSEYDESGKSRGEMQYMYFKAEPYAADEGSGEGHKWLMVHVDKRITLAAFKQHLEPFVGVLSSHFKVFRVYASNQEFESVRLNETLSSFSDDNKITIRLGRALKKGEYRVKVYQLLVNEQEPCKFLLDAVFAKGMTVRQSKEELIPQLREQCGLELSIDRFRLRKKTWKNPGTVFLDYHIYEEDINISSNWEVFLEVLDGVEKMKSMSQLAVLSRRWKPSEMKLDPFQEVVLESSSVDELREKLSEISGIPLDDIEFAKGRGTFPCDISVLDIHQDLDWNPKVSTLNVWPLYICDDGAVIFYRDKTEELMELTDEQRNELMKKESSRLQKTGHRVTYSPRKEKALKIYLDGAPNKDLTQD
Procedure, shortened: as §1

[4] = biological target: T3, USP48 (UniProt Q86UV5)
T3 sequence (whole entry): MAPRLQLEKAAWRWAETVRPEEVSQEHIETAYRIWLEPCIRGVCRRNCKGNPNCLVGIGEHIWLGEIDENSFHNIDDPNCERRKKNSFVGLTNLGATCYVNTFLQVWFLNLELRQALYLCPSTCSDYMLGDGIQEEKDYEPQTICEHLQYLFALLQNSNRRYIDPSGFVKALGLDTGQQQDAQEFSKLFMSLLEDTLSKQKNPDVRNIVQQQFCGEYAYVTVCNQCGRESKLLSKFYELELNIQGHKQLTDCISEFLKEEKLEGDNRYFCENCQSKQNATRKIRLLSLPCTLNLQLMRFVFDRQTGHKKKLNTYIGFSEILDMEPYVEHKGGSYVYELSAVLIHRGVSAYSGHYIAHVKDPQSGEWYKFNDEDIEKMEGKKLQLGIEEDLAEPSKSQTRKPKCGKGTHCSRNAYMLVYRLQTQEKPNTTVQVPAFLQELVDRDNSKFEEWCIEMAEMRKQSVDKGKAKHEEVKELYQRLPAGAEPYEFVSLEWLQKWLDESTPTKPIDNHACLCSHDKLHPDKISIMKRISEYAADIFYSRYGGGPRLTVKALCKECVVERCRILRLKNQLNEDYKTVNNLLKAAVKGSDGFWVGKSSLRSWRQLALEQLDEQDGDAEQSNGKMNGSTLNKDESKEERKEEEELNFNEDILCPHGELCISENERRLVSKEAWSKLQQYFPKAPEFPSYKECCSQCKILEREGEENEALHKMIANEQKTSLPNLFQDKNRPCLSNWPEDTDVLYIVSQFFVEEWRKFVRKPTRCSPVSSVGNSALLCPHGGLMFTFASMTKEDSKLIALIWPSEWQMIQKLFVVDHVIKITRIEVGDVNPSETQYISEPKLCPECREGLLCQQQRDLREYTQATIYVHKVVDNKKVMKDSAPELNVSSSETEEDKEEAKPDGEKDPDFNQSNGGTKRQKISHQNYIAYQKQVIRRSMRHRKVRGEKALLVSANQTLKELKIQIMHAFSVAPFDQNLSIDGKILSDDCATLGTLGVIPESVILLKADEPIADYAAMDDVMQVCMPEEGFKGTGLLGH
Procedure, shortened: as §1

[5] = biological target: T4, USP5 (UniProt P45974)
T4 sequence (whole entry): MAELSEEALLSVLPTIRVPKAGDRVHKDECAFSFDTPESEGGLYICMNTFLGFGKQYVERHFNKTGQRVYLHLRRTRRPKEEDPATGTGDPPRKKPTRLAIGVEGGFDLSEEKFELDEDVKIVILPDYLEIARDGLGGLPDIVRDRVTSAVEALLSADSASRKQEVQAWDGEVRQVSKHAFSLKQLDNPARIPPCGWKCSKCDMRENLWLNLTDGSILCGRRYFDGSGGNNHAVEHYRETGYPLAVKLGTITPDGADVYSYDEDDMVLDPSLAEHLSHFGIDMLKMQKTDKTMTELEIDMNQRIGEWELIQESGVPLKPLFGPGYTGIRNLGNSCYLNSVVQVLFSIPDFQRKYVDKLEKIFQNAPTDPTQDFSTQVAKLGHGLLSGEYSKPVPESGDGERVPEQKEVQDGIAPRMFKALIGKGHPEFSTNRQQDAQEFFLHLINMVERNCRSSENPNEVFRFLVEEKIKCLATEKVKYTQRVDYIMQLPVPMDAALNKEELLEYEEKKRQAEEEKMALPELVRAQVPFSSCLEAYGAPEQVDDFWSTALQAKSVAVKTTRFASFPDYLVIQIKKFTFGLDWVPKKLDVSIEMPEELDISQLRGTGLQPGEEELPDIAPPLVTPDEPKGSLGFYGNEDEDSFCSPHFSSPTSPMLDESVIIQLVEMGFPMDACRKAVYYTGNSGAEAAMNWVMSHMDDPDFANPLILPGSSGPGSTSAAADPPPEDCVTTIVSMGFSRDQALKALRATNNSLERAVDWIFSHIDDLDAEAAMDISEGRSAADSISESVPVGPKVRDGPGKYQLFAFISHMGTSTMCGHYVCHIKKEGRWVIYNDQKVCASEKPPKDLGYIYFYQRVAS
Procedure, shortened: as §1

[6] = biological target: USP54 (UniProt Q70EL1)
Procedure, shortened: as §1

[7] = biological target: USP7 (UniProt Q93009)
Procedure, shortened: as §1

[8] = biological target: T5, USP8 (UniProt P40818)
T5 sequence (whole entry): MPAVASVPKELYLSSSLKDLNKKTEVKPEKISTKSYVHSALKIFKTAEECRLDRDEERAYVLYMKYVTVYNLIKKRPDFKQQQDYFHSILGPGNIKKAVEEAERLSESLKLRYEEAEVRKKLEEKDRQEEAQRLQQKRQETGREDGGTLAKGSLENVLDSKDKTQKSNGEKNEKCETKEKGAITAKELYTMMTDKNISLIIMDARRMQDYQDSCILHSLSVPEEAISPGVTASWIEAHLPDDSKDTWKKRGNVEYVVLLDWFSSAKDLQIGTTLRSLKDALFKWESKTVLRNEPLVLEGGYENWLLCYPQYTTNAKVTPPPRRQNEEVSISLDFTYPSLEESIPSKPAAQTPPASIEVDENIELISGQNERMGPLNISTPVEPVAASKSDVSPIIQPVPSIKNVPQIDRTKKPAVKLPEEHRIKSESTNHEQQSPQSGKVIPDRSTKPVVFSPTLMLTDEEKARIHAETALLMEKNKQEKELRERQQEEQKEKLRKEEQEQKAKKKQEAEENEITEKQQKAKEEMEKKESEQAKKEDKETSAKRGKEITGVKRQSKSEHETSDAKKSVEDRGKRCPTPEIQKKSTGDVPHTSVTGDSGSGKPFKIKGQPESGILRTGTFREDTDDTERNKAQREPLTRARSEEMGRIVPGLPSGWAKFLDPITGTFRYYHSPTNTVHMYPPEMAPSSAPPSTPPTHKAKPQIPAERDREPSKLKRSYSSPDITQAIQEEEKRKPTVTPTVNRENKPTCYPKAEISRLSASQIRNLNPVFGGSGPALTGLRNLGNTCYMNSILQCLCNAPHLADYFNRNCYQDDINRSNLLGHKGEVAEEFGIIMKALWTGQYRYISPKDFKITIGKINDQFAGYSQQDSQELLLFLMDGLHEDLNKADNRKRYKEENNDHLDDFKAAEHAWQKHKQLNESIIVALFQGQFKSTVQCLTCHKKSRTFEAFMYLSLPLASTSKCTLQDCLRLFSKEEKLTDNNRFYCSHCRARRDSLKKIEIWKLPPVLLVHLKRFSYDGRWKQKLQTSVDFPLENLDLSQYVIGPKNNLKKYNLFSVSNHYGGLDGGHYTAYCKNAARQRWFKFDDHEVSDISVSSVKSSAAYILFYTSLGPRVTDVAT
Procedure, shortened: as §1

[9] = biological target: USP9X (UniProt Q93008)
Procedure, shortened: as §1

[10] = biological target: UniProt O00487
Procedure, shortened: as §1

Measured: log2 ratio of Biotin-Ahx-Ub-VS probe labelling

Chain of USP7 (Q93009 whole entry, looked up): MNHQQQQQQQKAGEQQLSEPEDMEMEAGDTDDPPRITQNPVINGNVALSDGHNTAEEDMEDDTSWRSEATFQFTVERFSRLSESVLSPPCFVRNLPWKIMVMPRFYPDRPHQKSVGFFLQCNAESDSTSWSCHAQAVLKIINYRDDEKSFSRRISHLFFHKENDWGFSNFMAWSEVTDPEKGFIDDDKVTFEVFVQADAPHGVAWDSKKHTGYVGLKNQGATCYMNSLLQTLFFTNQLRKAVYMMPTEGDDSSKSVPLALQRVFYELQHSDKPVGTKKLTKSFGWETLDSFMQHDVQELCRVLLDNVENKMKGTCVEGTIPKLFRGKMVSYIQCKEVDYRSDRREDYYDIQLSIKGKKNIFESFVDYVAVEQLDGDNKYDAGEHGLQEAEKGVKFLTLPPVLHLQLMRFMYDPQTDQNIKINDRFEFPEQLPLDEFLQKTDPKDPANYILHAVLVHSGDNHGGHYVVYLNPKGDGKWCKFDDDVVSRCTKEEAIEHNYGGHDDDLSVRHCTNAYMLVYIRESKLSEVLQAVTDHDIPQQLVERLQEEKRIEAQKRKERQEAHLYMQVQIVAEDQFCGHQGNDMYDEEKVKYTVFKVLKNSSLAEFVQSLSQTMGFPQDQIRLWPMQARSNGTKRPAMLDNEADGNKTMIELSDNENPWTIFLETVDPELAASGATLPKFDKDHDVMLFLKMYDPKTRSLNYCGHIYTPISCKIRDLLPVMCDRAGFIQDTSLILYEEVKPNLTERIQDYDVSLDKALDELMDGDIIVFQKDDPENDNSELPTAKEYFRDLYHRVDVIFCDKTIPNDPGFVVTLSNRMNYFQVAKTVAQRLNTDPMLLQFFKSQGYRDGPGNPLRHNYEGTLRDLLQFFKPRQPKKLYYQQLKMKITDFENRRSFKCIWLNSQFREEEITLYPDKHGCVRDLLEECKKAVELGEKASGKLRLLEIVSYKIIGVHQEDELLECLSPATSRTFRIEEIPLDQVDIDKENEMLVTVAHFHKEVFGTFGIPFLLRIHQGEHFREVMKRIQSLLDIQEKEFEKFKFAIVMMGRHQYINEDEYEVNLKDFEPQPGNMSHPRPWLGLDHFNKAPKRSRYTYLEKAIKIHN
Chain of UniProt O00487 (O00487 whole entry): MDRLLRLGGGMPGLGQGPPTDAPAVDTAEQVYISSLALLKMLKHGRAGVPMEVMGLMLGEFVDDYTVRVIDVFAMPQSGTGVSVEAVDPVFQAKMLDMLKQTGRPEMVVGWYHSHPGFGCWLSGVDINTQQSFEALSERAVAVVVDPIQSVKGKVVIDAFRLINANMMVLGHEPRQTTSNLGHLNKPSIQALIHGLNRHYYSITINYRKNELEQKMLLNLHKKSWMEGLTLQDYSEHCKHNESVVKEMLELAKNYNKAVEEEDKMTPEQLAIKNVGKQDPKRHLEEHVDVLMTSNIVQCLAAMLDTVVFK
Chain of USP54 (Q70EL1 whole entry): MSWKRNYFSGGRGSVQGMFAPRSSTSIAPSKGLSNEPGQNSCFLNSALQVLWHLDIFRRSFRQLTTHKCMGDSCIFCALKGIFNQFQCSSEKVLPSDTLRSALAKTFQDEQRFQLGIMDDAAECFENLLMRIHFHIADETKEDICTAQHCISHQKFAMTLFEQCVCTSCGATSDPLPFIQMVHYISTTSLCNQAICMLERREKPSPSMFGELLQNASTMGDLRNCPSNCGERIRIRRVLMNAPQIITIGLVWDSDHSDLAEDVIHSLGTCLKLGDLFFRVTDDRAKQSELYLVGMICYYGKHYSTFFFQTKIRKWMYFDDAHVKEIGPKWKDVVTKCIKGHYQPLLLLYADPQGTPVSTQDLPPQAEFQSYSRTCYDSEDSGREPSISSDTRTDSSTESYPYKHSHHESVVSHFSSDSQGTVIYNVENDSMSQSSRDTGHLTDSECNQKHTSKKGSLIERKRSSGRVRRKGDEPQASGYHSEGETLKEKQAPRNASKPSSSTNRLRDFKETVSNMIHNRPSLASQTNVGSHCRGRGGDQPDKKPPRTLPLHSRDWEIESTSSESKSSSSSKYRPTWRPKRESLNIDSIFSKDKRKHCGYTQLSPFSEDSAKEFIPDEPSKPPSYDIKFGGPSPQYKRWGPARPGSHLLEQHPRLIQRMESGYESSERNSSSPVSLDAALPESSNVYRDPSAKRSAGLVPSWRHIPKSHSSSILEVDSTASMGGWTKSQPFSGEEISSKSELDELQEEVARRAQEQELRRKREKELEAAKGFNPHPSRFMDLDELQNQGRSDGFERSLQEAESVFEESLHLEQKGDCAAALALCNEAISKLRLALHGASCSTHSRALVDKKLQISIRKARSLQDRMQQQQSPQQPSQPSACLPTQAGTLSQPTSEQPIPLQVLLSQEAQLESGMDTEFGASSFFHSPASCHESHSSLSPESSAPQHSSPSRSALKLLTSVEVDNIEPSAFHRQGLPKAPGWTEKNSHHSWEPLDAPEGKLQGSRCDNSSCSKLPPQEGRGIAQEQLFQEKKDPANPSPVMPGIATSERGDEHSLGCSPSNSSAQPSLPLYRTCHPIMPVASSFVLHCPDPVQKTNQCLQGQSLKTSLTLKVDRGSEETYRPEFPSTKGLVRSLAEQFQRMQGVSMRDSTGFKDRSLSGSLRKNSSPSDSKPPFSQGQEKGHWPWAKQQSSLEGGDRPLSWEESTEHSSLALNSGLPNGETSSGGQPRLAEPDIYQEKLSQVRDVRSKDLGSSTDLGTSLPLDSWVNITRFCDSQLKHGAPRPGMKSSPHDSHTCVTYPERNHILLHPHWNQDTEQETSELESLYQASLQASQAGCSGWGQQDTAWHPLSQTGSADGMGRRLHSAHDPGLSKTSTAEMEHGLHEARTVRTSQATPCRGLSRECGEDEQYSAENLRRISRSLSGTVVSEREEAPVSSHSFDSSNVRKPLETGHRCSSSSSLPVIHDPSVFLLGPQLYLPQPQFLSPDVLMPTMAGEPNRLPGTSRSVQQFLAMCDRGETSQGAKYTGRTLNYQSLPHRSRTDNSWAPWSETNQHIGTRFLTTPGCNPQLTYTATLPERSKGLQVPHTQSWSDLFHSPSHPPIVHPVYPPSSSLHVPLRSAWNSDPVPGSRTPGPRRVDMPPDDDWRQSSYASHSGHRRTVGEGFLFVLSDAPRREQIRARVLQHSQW
Chain of USP46 (P62068 whole entry): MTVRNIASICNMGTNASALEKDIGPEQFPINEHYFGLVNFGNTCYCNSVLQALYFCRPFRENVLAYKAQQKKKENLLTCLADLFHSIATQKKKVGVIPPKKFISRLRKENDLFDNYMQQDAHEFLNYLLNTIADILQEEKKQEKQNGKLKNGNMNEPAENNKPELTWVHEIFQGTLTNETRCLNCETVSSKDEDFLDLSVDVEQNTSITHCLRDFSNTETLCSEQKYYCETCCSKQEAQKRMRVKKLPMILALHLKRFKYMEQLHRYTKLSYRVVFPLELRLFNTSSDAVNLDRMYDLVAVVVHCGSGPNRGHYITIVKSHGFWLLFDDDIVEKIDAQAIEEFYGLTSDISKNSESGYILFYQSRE

CC1(NC(=O)CCl)CCS(=O)(=O)C1 (stereo not given)
inactive: [1] 0.324 | [2] -0.538 | [3] -0.0229 | [4] -0.544 | [5] -0.73 | [6] 1.09 | [7] -0.793 | [8] -0.788 | [9] -0.847 | [10] -0.00664

CC1CN(c2ccc(NC(=O)CCl)cc2)CC(C)O1 (stereo not given)
inactive: [1] 0.0421 | [2] 0.0265 | [3] -0.557 | [4] -0.402 | [5] -0.0419 | [6] 0.973 | [7] -0.186 | [8] -0.0842 | [9] -0.166 | [10] -0.0932

CC(c1ccccc1)N(C)C(=O)CCl (stereo not given)
inactive: [1] -0.0241 | [2] -0.161 | [3] 0.0295 | [4] -0.407 | [5] 0.359 | [6] 0.0889 | [7] -0.735 | [8] -0.0666 | [9] -0.115 | [10] -0.0533
